Screening results (PubChem BioAssay)
Hits are enriched below; roughly 2.6% of the tested compounds scored in any of these assays.
Cruzain noTriton = inhibitors of Trypanosoma cruzi cruzain without detergent; Potency, µM, usual class: inhibitors; AID 1476; 200,000 compounds, 2.3% hits; purified cruzain, Z-FR-AMC fluorescence, no detergent; note: nearly all actives have a fitted effect of over 40% in size
Target sequence (P25779 123-467 limits assumed): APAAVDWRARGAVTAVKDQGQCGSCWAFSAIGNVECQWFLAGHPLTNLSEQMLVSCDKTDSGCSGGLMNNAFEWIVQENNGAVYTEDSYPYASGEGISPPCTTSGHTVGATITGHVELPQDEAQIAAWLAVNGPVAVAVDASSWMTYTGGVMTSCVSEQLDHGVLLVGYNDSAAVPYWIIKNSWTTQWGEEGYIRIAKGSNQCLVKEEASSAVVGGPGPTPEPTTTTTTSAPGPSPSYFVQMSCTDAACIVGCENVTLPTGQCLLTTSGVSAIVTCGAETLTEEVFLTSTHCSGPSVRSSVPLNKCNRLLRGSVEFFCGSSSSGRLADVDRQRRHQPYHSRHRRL
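Purified cruzain at 1.5 nM, pre-incubated 15 min with compound at room temperature in 100 mM sodium acetate pH 5.5, 5 mM DTT, 0.00005% Triton X-100. Reaction started with 2 uM Z-FR-AMC; AMC fluorescence increase over 60 s gives rate.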
Cruzain inh Det = inhibitors of Trypanosoma cruzi cruzain with detergent | Potency, µM, actives largely listed as inhibitors | purified cruzain, Z-FR-AMC fluorescence, 0.01% Triton | P25779 | 200,000 compounds, 0.43% hits; note: nearly all actives have a fitted effect of over 40% in size
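Read-out: AMC fluorescence (360 nm excitation, 450 nm emission), four reads over 2 min, first-to-third difference used. Conditions: cruzain 1.5 nM, Z-FR-AMC 2 uM, pH 5.5 acetate, 5 mM DTT, 0.01% Triton X-100.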
Numbers stand for hits; i = inactive; ? = inconclusive. Calls come from the whole dose curve; as a rule, active = well fitted curve in the direction sought with a large enough effect; inconclusive = small, poorly fitted or top-dose-only effect, or another doubt; inactive = no such curve, though single readings can be large; an effect the other way counts as inactive or inconclusive.

SMILES	Cruzain noTriton	Cruzain inh Det
Cc1nc2cnc(N3CCOCC3)nc2n(CCc2ccccc2)c1=O	i	i
COc1ccccc1Cc1nc2ccccc2nc1SCC(=O)N(C)c1ccc(F)cc1	i	i
COc1cc(/C=N\Nc2ccc([N+](=O)[O-])cc2)ccc1OCC(=O)Nc1ccc(C)c(C)c1	3.98µM	i
CCCCN(CC)Cc1ccc(CNS(=O)(=O)c2cc3c(cc2Cl)NC(=O)CO3)o1	i	i
Cc1ccc(CCNC(=O)CCSCc2ccccc2Cl)cc1	i	i
CCOC(=O)c1cc(-c2ccccc2)sc1NC(=O)CSc1nncs1	i	i
Cn1c(=O)c2c(n3ncnc13)NC(=O)CC2c1cccc(F)c1 (stereo not drawn)	i	i
COc1cccc(C(=O)Nc2cc3cc(OC)ccc3oc2=O)c1	i	i
O=C(CN1C(=O)c2ccccc2C1=O)NCC(=O)OCC(=O)c1ccc(Br)cc1	i	i
CCN(CC)c1cc(C)c2cc(NC(=O)/C=C/c3cc(OC)c(OC)c(OC)c3)ccc2n1	i	i
Cc1ccc(C)c(C(=O)c2c(N)c(-c3nc(-c4ccc5c(c4)OCO5)cs3)c3ccccn23)c1	5.01µM	i
O=C1c2ccccc2OC2(C=Cc3ccccc3O2)N1Cc1ccccc1 (stereo not drawn)	25µM	i
Cc1ccc2c(c1)cc(C(=O)NCc1ccccc1C)n2C	i	i
Cc1ccc(CNC(=O)c2c(Nc3ccccc3C)sc(C(=O)c3ccc(F)cc3)c2N)cc1	?	i
CC1CCC(NC(=O)c2ccc3c(c2)N(Cc2ccccc2F)C(=O)c2ccccc2S3=O)CC1 (stereo not drawn)	i	i
COc1ccc2c(Sc3ccc(C)cc3)c(C(=O)NCCc3ccccc3)[nH]c2c1	16µM	i
CN1CCN(C(=O)Cn2ncc3c4ccccc4n(Cc4ccc(Cl)cc4)c3c2=O)CC1	i	i
CC(C)c1ccc(NC(=O)CSc2ncccc2C(=O)Oc2cccc([N+](=O)[O-])c2)cc1	16µM	i
COc1ccc(Cl)cc1Nc1sc(C(=O)c2ccccc2)c(N)c1C(=O)Nc1ccccc1	?	i
COc1ccc(-c2nn(-c3ccccc3)cc2C(=O)Nc2ccccc2OC)cc1	i	i
O=C(Cc1ccc(Cl)cc1)c1c(O)cc(O)cc1O	i	i
CCc1ccc(NC(=O)Cn2nnc(C(=O)NCc3ccc(C)cc3)c2N)cc1	20µM	i
O=C(Cn1cc(S(=O)(=O)N2CCN(c3ccccc3F)CC2)c2ccccc2c1=O)Nc1cccc(C(F)(F)F)c1	7.94µM	i
O=C(c1ccccc1)c1c2c(cc3sc4ccccc4[n+]13)-c1cccc3cccc-2c13	25.1µM	i
O=C(CN(c1cc(C(F)(F)F)ccc1Cl)S(=O)(=O)c1ccccc1)NCCc1ccccc1	i	i
SMILES	Cruzain noTriton	Cruzain inh Det
C=C[C@]1(C)C[C@H](OC(=O)CO)[C@]2(C)C3C(=O)CC[C@]3(CC[C@H]2C)[C@H](C)[C@H]1O (stereo partly drawn)	i	i
COc1ccccc1CNC(=O)CCn1c(=O)c2ccccc2n(CC(=O)Nc2ccc(C)cc2Cl)c1=O	i	i
O=C(N/N=C/c1cn(-c2cccs2)nc1-c1ccccc1)c1ccccc1Br	?	i
Cc1nn(Cc2ccc(Cl)cc2)c(C)c1NC(=O)CSc1nc2c(c(C(F)(F)F)n1)CCc1ccccc1-2	?	i
COc1ccc(C)cc1NC(=O)C(OC(=O)c1ccc([N+](=O)[O-])o1)c1ccccc1 (stereo not drawn)	?	i
Cc1cccc(NC(=O)CSc2nc(C)c(CC(=O)c3ccc(Br)cc3)c(C)c2C#N)c1C	13µM	i
COc1ccc(-c2nc(CN3CCC(C(=O)NCCCN4CCN(c5ccccc5F)CC4)CC3)c(C)o2)cc1OC	i	i
Cc1cccc(Nc2nc(-c3ccccc3)c3cc(C)ccc3n2)c1	i	i
Cc1ccc(Nc2sc(C(=O)c3ccccc3)c(N)c2C(=O)Nc2ccc(Cl)cc2)cc1	?	i
CCC(C(=O)NC1CCCC1)N(C(=O)Cn1nnc(-c2cccs2)n1)c1cnc2ccccc2c1 (stereo not drawn)	i	i
CCOC(=O)c1cc(-c2ccccc2)sc1NC(=O)CC	i	i
CC1CCCN(Cc2nc3c(c(=O)n(C)c(=O)n3C)n2Cc2ccc(Cl)cc2Cl)C1 (stereo not drawn)	i	i
COc1ccc(CNC(=O)Cn2nnc(-c3ccc(NC(=O)C4CCCCC4)cc3)n2)cc1	10µM	i
CCOc1cccc2sc(NC(=O)c3ccc(S(=O)(=O)N4CCCCC4C)cc3)nc12 (stereo not drawn)	i	i
Cc1ccc(-n2c(=S)[nH]c3nc4c(cc3c2=O)COC(C)(C)C4)cc1	?	i
Cn1c(=O)c2ncn(CC(=O)Nc3ccc4c5c(cccc35)CC4)c2n(C)c1=O	13µM	13µM
CCCCOc1ccc(N2C(=O)CC(N(O)c3ccccc3)C2=O)cc1 (stereo not drawn)	20µM	i
O=C(/C=C/c1ccco1)NC(=S)Nc1nc(-c2ccc3ccccc3c2)cs1	4µM	i
O=C(COC(=O)CNC(=O)c1ccccc1Cl)Nc1ncc(C(F)(F)F)cc1Cl	1.26µM	1.58µM
